Hits are enriched below; roughly 3.5% of the tested compounds scored in any of these assays.
Autofluor counter = flagged as autofluorescent in microsphere protease counterscreen; compound autofluorescence counterscreen, microsphere flow cytometry; stronger effect = higher value; fluorescence intensity (test concentration not listed); actives 3.1% (n = 360,000); in the data active means fluorescence intensity above about 16000; inconclusive means no clear call, values can overlap the other calls
BoNT-F LC inh = inhibitors of Botulinum neurotoxin F light chain protease; Multiplex microsphere protease cleavage assay, flow cytometry; inhibition, % at 10 µM; actives 0.22% (n = 360,000); AID 588497; in the data active means inhibition above about 35%, passing the limit was not always enough; inconclusive means no clear call, values can overlap the other calls
Anthrax LF inh2 = inhibitors of Bacillus anthracis lethal factor protease; inhibition, % at 10 µM; multiplex microsphere protease cleavage assay, LF; actives 0.12% (n = 360,000); AID 588501
Vc quorum ag = induces V. cholerae light production without autoinducers; V. cholerae BH1578 lux reporter, luminescence, 6 h; activation, % at 18.7 µM; actives 0.16% (n = 350,000); AID 588436; in the data active means activation mostly above about 9.7%, no sharp cut-off; inconclusive means no clear call, values can overlap the other calls; inactive means mostly below about 3.7%
BoNT A protease = blocks Botulinum neurotoxin A light chain protease | actives 0.17% (n = 360,000) | multiplex microsphere protease substrate cleavage, flow cytometry | inhibition, % at 10 µM
Of the large screens only hits and unclear results are named; the others gave an inactive call. Unless noted, no stated cut-off is given here; in the data, active means inhibition above about 30%; inconclusive means no clear call, values can overlap the other calls; inactive means below that.

CC(C)N=C(NC#N)SCc1ccc(Br)cc1	Vc quorum ag 30
c1nc(N2CCCCCC2)c2[nH]cnc2n1	none
Cc1cccc(N(C(=O)CNC(=O)c2cccs2)C(C(=O)NC2CCCC2)c2ccncc2)c1 (stereo not drawn)	none
CCC(C)NC(=O)c1ccccc1NC(=O)CN(c1ccc(OC)cc1)S(C)(=O)=O (stereo not drawn)	Autofluor counter 23469
CCOC(=O)c1c(C)c(C(=O)NCc2ccco2)c(C)n1C	none
Cn1c(SCC(=O)N2CCN(c3cccc(Cl)c3)CC2)nnc1-c1ccncc1	Autofluor counter 22921
CCN(CC)CCN(C(=O)c1ccc2c(c1)CCCC2)c1nc2c(C)cccc2s1	none
C=CCNC(=O)C1CC1(c1ccccc1)c1ccccc1 (stereo not drawn)	none
CS(=O)(=O)N1CCC(C(=O)Nc2cccc(F)c2)CC1	BoNT-F LC inh 39.4
Cc1ccc(SC(C)c2nc(-c3ccccc3)no2)cc1 (stereo not drawn)	none
Cc1cccc(C)c1NC(=O)CN(C)C(=O)C(c1ccccc1)c1ccccc1	none
Cc1ccc(S(=O)(=O)N2CCCCC2)cc1NC(=O)Cn1cnc2c1c(=O)n(C)c(=O)n2C	none
O=C(CN1CCN(C(=O)N2CCOCC2)CC1)Nc1cc(Cl)ccc1Cl	none
CC1CCCCN1S(=O)(=O)c1ccc(NC(=O)c2cccc(-n3cnnn3)c2)cc1 (stereo not drawn)	none (no result: Vc quorum ag)
CCOC(=O)N1CCN(C(=O)CSCC(=O)Nc2nc(-c3ccc(Cl)s3)cs2)CC1	Autofluor counter 22328
N#Cc1sc2nc(C3CC3)cc(-c3ccc(Cl)cc3)c2c1N	none
O=C(c1sc2ccccc2c1Cl)N(Cc1ccccc1Cl)C1CCS(=O)(=O)C1 (stereo not drawn)	Autofluor counter 22430
O=C(Cn1c(=O)c2c(ncn2Cc2ccccc2)n(Cc2ccccc2)c1=O)NC1CC1	Autofluor counter 19673
CC(CN1CCN(C)CC1)OC(=O)c1ccc(Cl)cc1Cl (stereo not drawn)	Autofluor counter 16186, BoNT A protease inconclusive
O=C(CCc1nnc(CCc2c[nH]c3ccccc23)o1)NC1CCC1	none
O=C(CNC(=O)c1ccccc1F)OCCCOC(=O)CNC(=O)c1ccccc1F	Autofluor counter 30957
COC(=O)c1ccc(CS(=O)(=O)c2ccc(C)cc2)cc1	Autofluor counter 21233, BoNT A protease inconclusive
Cn1c(=O)c2c(-c3ccccc3)n(-c3cc(Cl)c([N+](=O)[O-])cc3O)cc2n(C)c1=O	Autofluor counter 21612 (no result: Vc quorum ag)
COc1ccccc1Nc1nc(N)nc(CN2CCN(c3ccccc3)CC2)n1	Autofluor counter 21394
Cc1cc(C)c2c(=O)n(CC(=O)Nc3cccc(Cl)c3C)sc2n1	BoNT A protease 54
C=CCOC(=O)C1=C(C)NC(=S)C(C#N)(CC=C)C1c1ccccc1Cl (stereo not drawn)	none
O=C(NCc1ccccn1)Nc1cccc(NC(=O)NCc2ccccn2)c1	Autofluor counter 22604
NC(=O)CC(NC(=O)Cc1cccc2ccccc12)c1ccc(N2CCN(c3ccccn3)CC2)c([N+](=O)[O-])c1 (stereo not drawn)	none
COC(=O)C(CCSC)NC(=O)c1cn(-c2ccc(OC)cc2)c(=O)c2ccccc12 (stereo not drawn)	BoNT-F LC inh 35.5
O=C(Cn1nc(-c2ccccc2)ccc1=O)NCCCN1CCOCC1	none
Cc1cc(C)n(CCO)c(=O)n1	Autofluor counter 20285, BoNT A protease inconclusive
CC(C)CCNC(=O)C1CCN(c2nc3ccccc3o2)CC1	Autofluor counter 16365
Cc1ccc2c(c1)NCCO2	Autofluor counter 23601, BoNT A protease inconclusive
COc1ccc(N=C2c3ccccc3-c3ccc([N+](=O)[O-])cc32)cc1	none (no result: Vc quorum ag)
Cc1ccc(N2CC(C(=O)Nc3nnc(C(C)C)s3)CC2=O)cc1 (stereo not drawn)	Autofluor counter 22336
O=C(NCc1ccccn1)c1cccs1	Autofluor counter 17079, BoNT A protease inconclusive
Cc1ccccc1-n1c(SCC(=O)Nc2ccc3c(c2)OCO3)nnc1-c1ccccn1	none
CC(=O)Nc1sc2c(c1C(c1ccccc1Cl)N1CCN(CCO)CC1)CCCC2 (stereo not drawn)	none
CC(C)=NOCC(=O)Nn1c(COc2c(C)cccc2C)nc2ccccc2c1=O	none
COc1cc(OC)cc(C(=O)NC(C(=O)Nc2ccc3nc(C)sc3c2)C(C)C)c1 (stereo not drawn)	none
CCOC(=O)CNC(=O)COc1ccc(Cl)cc1Br	Autofluor counter 23269
O=C(NCc1ccc(F)cc1)c1cccc2c1C(=O)c1ccc(N3CCC(N4CCCCC4)CC3)cc1S2(=O)=O	none
CC1(C)C(c2ccccc2)=NC(c2cccnc2)N1O (stereo not drawn)	Autofluor counter 21816, BoNT A protease inconclusive

Screening data from PubChem.
